Experimental data taken from PubChem BioAssay AID489025 (Southern Research Specialized Biocontainment Screening …, 2010).
Hit rate of the full screen: of about 2,300 compounds, about 790 (34%) were called active. How the calls were made is not given here. The list shows a part of the results. Potency and affinity values are given separately.

test: THP-1 cell cytotoxicity, dose response, cytotoxicity control for non-replicating M. tuberculosis project (AID 489025); details: THP-1 cell viability; series mostly up to 40 µM; viability: at the top concentration

Row | SMILES | viability
1 | O=C(C1CCN(C2CC(=O)N(Cc3ccccc3)C2=O)CC1)N1CCCCCC1 (stereo unspecified) | 103% (inactive)
2 | Cc1cccc(OC(=O)c2ccc3nccnc3c2)c1 | 101% (inactive)
3 | CCOC(=O)C1(CC2CCCCO2)CCN(Cc2nccn2-c2ccc(OC)cc2)CC1 (stereo unspecified) | 93.6% (inactive)
4 | O=C(COc1ccc2ccccc2c1Br)N1CCCC1 | 107% (inactive)
5 | C=CC(=O)Oc1ccc(N2Cc3ccccc3C2=O)cc1 | 105% (inactive)
6 | CCOC(=O)Cn1nc(/C=C/c2ccccc2)ccc1=O | 115% (inactive)
7 | O=C1NC(Cc2c[nH]c3ccccc23)C(=O)N1CCOc1ccccc1 (stereo unspecified) | 92.5% (inactive)
8 | CC(C)c1nnc(NC(=O)c2cc3cc(Br)ccc3oc2=O)s1 | 90.6% (inactive)
9 | CC(C)c1nnc(NC(=O)c2sc3ccccc3c2Cl)s1 | 107% (inactive)
10 | O=C(N/N=C/C=C/c1ccccc1)c1cccs1 | 120% (inactive)
11 | N/C(=N\OC(=O)c1cccs1)c1ccccc1 | 90.9% (inactive)
12 | O=C(OCC(=O)c1c[nH]c2ccccc12)c1ccc([N+](=O)[O-])s1 | 92.8% (inactive)
13 | CCOC(=O)c1c(C)[nH]c(C)c1C(=O)COC(=O)c1ccc([N+](=O)[O-])s1 | 83.1% (inactive)
14 | CC1(C)CC(=O)C2=C(C1)OC(N)=C([N+](=O)[O-])C2c1ccc(C#N)s1 (stereo unspecified) | 108% (inactive)
15 | COC(=O)C1=C(N)OC2=C(C(=O)CC(C)(C)C2)C1c1cccnc1 (stereo unspecified) | 101% (inactive)
16 | COc1ccccc1NC(=O)CCN1CCN(c2ccc(Cl)cc2)CC1 | 114% (inactive)
17 | O=[N+]([O-])c1ccc(CSc2nnc(-c3cccnc3)o2)cc1 | 94.9% (inactive)
18 | CC1(c2nnc(-c3ccc(F)cc3)o2)CC(c2cccc(Cl)c2)=NO1 (stereo unspecified) | 102% (inactive)
19 | COC(=O)CCn1c(C)cc(C(=O)COc2ccccc2C(N)=O)c1C | 70.3% (inactive)
20 | CCOC(=O)C(C)Oc1ccc(OCc2ccccc2)cc1 (stereo unspecified) | 77.2% (inactive)
21 | CCCNC(=O)c1ccc(COc2ccc(C)cc2)o1 | 110% (inactive)

Row | SMILES | viability
22 | Cc1ccc(/C=C2\SC(N3CCCC3)=NC2=O)cc1 | 91.7% (inactive)
23 | CCNC(=O)NC(=O)C(C)OC(=O)CCCSc1nc2ccccc2s1 (stereo unspecified) | 99.5% (inactive)
24 | O=[N+]([O-])c1ccc(Nc2ccccc2O)c2nonc12 | 79.9% (inactive)
25 | O=[N+]([O-])c1ccc(Nc2ccccc2)c2nonc12 | 95.5% (inactive)
26 | CC1(c2nnc(-c3ccccc3)o2)CC(c2ccc(Cl)cc2)=NO1 (stereo unspecified) | 112% (inactive)
27 | Cn1cccc1/C=N/NC(=O)c1ccncc1 | 109% (inactive)
28 | C/C(=N/NC(=O)c1ccncc1)C1=C(O)CC(C)(C)CC1=O | 120% (inactive)
29 | O=[N+]([O-])c1cncc([N+](=O)[O-])c1Nc1ccccc1Cl | 70.5% (inactive)
30 | Cc1cccc(NC(=O)c2ccc(OC3CSC3)cc2)c1 | 87.2% (inactive)
31 | O=C(N/N=C/c1ccc(OC(=O)c2cccs2)cc1)c1ccccn1 | 88.1% (inactive)
32 | COc1ccc(Cc2nnc(SCc3ccc([N+](=O)[O-])cc3)o2)cc1 | 86.3% (inactive)
33 | O=C(OCC(=O)N1CCC(c2ccccc2)=N1)c1ccc([N+](=O)[O-])s1 | 85.2% (inactive)
34 | CC(OC(=O)c1ccc([N+](=O)[O-])s1)C(=O)NC1CCCCC1C (stereo unspecified) | 90.2% (inactive)
35 | COc1cccc(NC(=O)c2ccc(Cn3cc([N+](=O)[O-])cn3)o2)c1 | 111% (inactive)
36 | O=C(Nc1ccc2c(c1)CCC2)c1ccc(Br)o1 | 74.3% (inactive)
37 | CC(=O)c1ccc(NC(=O)CCc2ccc(C)o2)cc1 | 92.8% (inactive)
38 | CC(C)(C)C(=O)/C=C/Nc1ccccc1O | 102% (inactive)
39 | O=C(CC1CC2CCC1C2)NCc1cccs1 (stereo unspecified) | 100% (inactive)
40 | O=C(OCC(=O)N1CCc2ccccc2C1)c1cccc([N+](=O)[O-])c1 | 121% (inactive)
41 | O=C(CCS(=O)(=O)c1ccc(Cl)cc1)Oc1ccc2c(c1)OCO2 | 110% (inactive)
42 | CCc1cc(C=NC2CCCCC2)c(O)s1 | 82.6% (inactive)

Row | SMILES | viability
43 | Cc1ccc(CSc2nnc(-c3cccnc3)o2)cc1 | 105% (inactive)
44 | Cc1ccccc1C1=N/C(=C/c2cccnc2)C(=O)O1 | 102% (inactive)
45 | CCCc1nnc(NC(=O)c2cc3ccccc3oc2=O)s1 | 108% (inactive)
46 | COc1cc(OC)c2c(OC)cccc2n1 | 107% (inactive)
47 | CC(NC(=O)c1cc2ccccc2oc1=O)c1ccccc1 (stereo unspecified) | 110% (inactive)
48 | Cc1ccc(C(C)NC(=O)c2cc3ccccc3oc2=O)cc1C (stereo unspecified) | 102% (inactive)
49 | CCCc1cc(C(=O)Nc2cccc(C(C)=O)c2)no1 | 120% (inactive)
50 | Cc1cc(OCC(=O)Nc2ccncc2)ccc1Br | 119% (inactive)
51 | CSC1=N/C(=C\c2ccc3c(c2)OCO3)C(=O)S1 | 116% (inactive)
52 | COc1ccc2c(c1)sc(=N)n2C | 74.8% (inactive)
53 | Cc1ccc(NC(=O)C2COc3ccccc3O2)nc1 (stereo unspecified) | 94.7% (inactive)
54 | O=C(Nc1nnc(C2=COCCO2)o1)c1ccc(F)cc1 | 81.9% (inactive)
55 | COc1ccc(C(=O)Nc2nnc(C3=COCCO3)o2)cc1 | 105% (inactive)
56 | O=c1oc2ccccc2c(Nc2ccccc2O)c1[N+](=O)[O-] | 93.7% (inactive)
57 | CCCn1c(CNc2ccccc2O)nc2ccccc21 | 75.4% (inactive)
58 | Clc1ccc(OC2CCN(Cc3nc(CC4CC4)no3)CC2)cc1 | 90% (inactive)
59 | CCCCOc1ccc(-c2nnn(C(C)C(=O)OCC)n2)cc1 (stereo unspecified) | 105% (inactive)
60 | CCOC(=O)c1sc(NC(=O)CCN2CC(C)OC(C)C2)c(C(=O)OCC)c1C (stereo unspecified) | 82.6% (inactive)
61 | CCc1nonc1NC(=O)COc1ccc(Cl)c(C)c1 | 126% (inactive)
